From the supplement of paper PMC8728848
Only a selection was taken, and the strongest signals are over-represented in it overall.

Experiments:
Assay in all cases: glycan array binding signal (z-score within array); higher = stronger binding
Settings in all cases: glycan notation: IUPAC condensed, linker removed
Gal(b1-6)Gal = molecular target: Gal(b1-6)Gal
In short: (§1)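 Glycan array binding is given as a within-array Z-score, which can be read as non-binding when negative. The arrays, 3228 of them, came from the Consortium for Functional Glycomics database and were retained only where the protein sequence was available. Z-scores were averaged across arrays of the same protein sequence at different concentrations or buffers and across linkers.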

Gal3S6S(b1-4)GlcNAc = molecular target: Gal3S6S(b1-4)GlcNAc
In short: as §1

Gal3S6S(b1-4)GlcNAc6S = molecular target: Gal3S6S(b1-4)GlcNAc6S
In short: as §1

Gal4S6S(b1-4)GlcNAc = molecular target: Gal4S6S(b1-4)GlcNAc
In short: as §1

Gal6S(b1-4)Glc = molecular target: Gal6S(b1-4)Glc
In short: as §1

[1] = molecular target: GlcA3S(b1-3)Gal(b1-4)GlcNAc(b1-2)Man
In short: as §1

[2] = molecular target: GlcNAc(a1-4)Gal(b1-4)GlcNAc(b1-3)Gal(b1-4)GlcNAc
In short: as §1

[3] = molecular target: GlcNAc(b1-2)[GlcNAc(b1-4)]Man(a1-3)[GlcNAc(b1-2)Man(a1-6)]Man(b1-4)GlcNAc(b1-4)GlcNAc
In short: as §1

[4] = molecular target: GlcNAc(b1-3)Gal(b1-4)GlcNAc(b1-3)Gal(b1-4)GlcNAc(b1-3)Gal(b1-4)GlcNAc(b1-3)Gal(b1-4)GlcNAc(b1-2)[GlcNAc(b1-3)Gal(b1-4)GlcNAc(b1-3)Gal(b1-4)GlcNAc(b1-3)Gal(b1-4)GlcNAc(b1-3)Gal(b1-4)GlcNAc(b1-6)]Man(a1-6)[GlcNAc(b1-3)Gal(b1-4)GlcNAc(b1-3)Gal(b1-4)GlcNAc(b1-3)Gal(b1-4)GlcNAc(b1-3)Gal(b1-4)GlcNAc(b1-2)Man(a1-3)]Man(b1-4)GlcNAc(b1-4)[Fuc(a1-6)]GlcNAc
In short: as §1

[5] = molecular target: GlcNAc(b1-3)[GlcNAc(b1-6)]Gal(b1-4)GlcNAc
In short: as §1

[6] = molecular target: Man(a1-2)Man(a1-2)Man(a1-3)Man
In short: as §1

[7] = molecular target: Man(a1-3)[Man(a1-6)]Man(b1-4)GlcNAc(b1-4)[Fuc(a1-6)]GlcNAc
In short: as §1

[8] = molecular target: Neu5Ac(a2-3)Gal(b1-3)GalNAc(b1-4)[Neu5Ac(a2-3)]Gal(b1-4)Glc
In short: as §1

[9] = molecular target: Neu5Ac(a2-3)Gal(b1-3)GlcNAc(b1-6)GalNAc
In short: as §1

[10] = molecular target: Neu5Ac(a2-3)Gal(b1-3)[Fuc(a1-4)]GlcNAc(b1-3)Gal(b1-4)[Fuc(a1-3)]GlcNAc
In short: as §1

[11] = molecular target: Neu5Ac(a2-3)Gal(b1-3)]Neu5Ac(a2-3)Gal(b1-4)]GlcNAc
In short: as §1

[12] = molecular target: Neu5Ac(a2-3)Gal(b1-4)GlcNAc(b1-2)Man(a1-3)[GlcNAc(b1-4)][Neu5Ac(a2-3)Gal(b1-4)GlcNAc(b1-2)Man(a1-6)]Man(b1-4)GlcNAc(b1-4)GlcNAc
In short: as §1

[13] = molecular target: Neu5Ac(a2-3)Gal(b1-4)GlcNAc(b1-2)Man(a1-3)[Neu5Ac(a2-3)Gal(b1-4)GlcNAc(b1-2)Man(a1-6)]Man(b1-4)GlcNAc(b1-4)GlcNAc
In short: as §1

[14] = molecular target: Neu5Ac(a2-3)Gal(b1-4)GlcNAc(b1-3)Gal(b1-4)GlcNAc(b1-3)Gal(b1-4)GlcNAc(b1-2)Man(a1-3)[Neu5Ac(a2-3)Gal(b1-4)GlcNAc(b1-3)Gal(b1-4)GlcNAc(b1-3)Gal(b1-4)GlcNAc(b1-2)Man(a1-6)]GalNAc
In short: as §1

[15] = molecular target: Neu5Ac(a2-3)Gal(b1-4)GlcNAc6S
In short: as §1

[16] = molecular target: Neu5Ac(a2-3)Gal(b1-4)[Fuc(a1-3)]GlcNAc(b1-3)GalNAc
In short: as §1

[17] = molecular target: Neu5Ac(a2-6)Gal(b1-4)GlcNAc(b1-2)Man(a1-6)[Man(a1-3)]Man(b1-4)GlcNAc(b1-4)GlcNAc
In short: as §1

[18] = molecular target: Neu5Ac(a2-6)Gal(b1-4)GlcNAc(b1-2)[Neu5Ac(a2-6)Gal(b1-4)GlcNAc(b1-6)]Man(a1-6)[Neu5Ac(a2-6)Gal(b1-4)GlcNAc(b1-2)Man(a1-3)][GlcNAc(b1-4)]Man(b1-4)GlcNAc(b1-4)GlcNAc
In short: as §1

[19] = molecular target: Neu5Ac(a2-6)Gal(b1-4)GlcNAc(b1-3)Gal(b1-4)GlcNAc(b1-3)Gal(b1-4)GlcNAc(b1-2)Man(a1-3)[Neu5Ac(a2-6)Gal(b1-4)GlcNAc(b1-3)Gal(b1-4)GlcNAc(b1-3)Gal(b1-4)GlcNAc(b1-2)Man(a1-6)]GalNAc
In short: as §1

Neu5Ac(a2-6)GalNAc = molecular target: Neu5Ac(a2-6)GalNAc
In short: as §1

[20] = molecular target: Neu5Ac(a2-8)Neu5Ac(a2-3)[GalNAc(b1-4)]Gal(b1-4)Glc
In short: as §1

[21] = molecular target: Neu5Gc(a2-3)Gal(b1-4)GlcNAc
In short: as §1

[22] = molecular target: Neu5Gc(a2-3)Gal(b1-4)[Fuc(a1-3)]GlcNAc
In short: as §1

[23] = molecular target: Neu5Gc(b2-6)Gal(b1-4)GlcNAc
In short: as §1

B1: MtEccB1 (Mycobacterium tuberculosis H37Rv), O69734 (protein)
chain: MGLRLTTKVQVSGWRFLLRRLEHAIVRRDTRMFDDPLQFYSRSIALGIVVAVLILAGAALLAYFKPQGKLGGTSLFTDRATNQLYVLLSGQLHPVYNLTSARLVLGNPANPATVKSSELSKLPMGQTVGIPGAPYATPVSAGSTSIWTLCDTVARADSTSPVVQTAVIAMPLEIDASIDPLQSHEAVLVSYQGETWIVTTKGRHAIDLTDRALTSSMGIPVTARPTPISEGMFNALPDMGPWQLPPIPAAGAPNSLGLPDDLVIGSVFQIHTDKGPQYYVVLPDGIAQVNATTAAALRATQAHGLVAPPAMVPSLVVRIAERVYPSPLPDEPLKIVSRPQDPALCWSWQRSAGDQSPQSTVLSGRHLPISPSAMNMGIKQIHGTATVYLDGGKFVALQSPDPRYTESMYYIDPQGVRYGVPNAETAKSLGLSSPQNAPWEIVRLLVDGPVLSKDAALLEHDTLPADPSPRKVPAGASGAP
glycan array binding signal (z-score) (Gal(b1-6)Gal): -0.836
glycan array binding signal (z-score) (Gal3S6S(b1-4)GlcNAc): 0.192
glycan array binding signal (z-score) (Gal3S6S(b1-4)GlcNAc6S): 3.9
glycan array binding signal (z-score) (Gal4S6S(b1-4)GlcNAc): 3.03
glycan array binding signal (z-score) (Gal6S(b1-4)Glc): 0.586
glycan array binding signal (z-score) [1]: -1.14
glycan array binding signal (z-score) [2]: 0.812
glycan array binding signal (z-score) [3]: -0.488
glycan array binding signal (z-score) [4]: 3.92
glycan array binding signal (z-score) [5]: -0.11
glycan array binding signal (z-score) [6]: -1.02
glycan array binding signal (z-score) [7]: 0.339
glycan array binding signal (z-score) [8]: 3.37
glycan array binding signal (z-score) [9]: -0.342
glycan array binding signal (z-score) [10]: 0.263
glycan array binding signal (z-score) [11]: 0.038
glycan array binding signal (z-score) [12]: 4.06
glycan array binding signal (z-score) [13]: -1.57
glycan array binding signal (z-score) [14]: 2.66
glycan array binding signal (z-score) [15]: 1.54
glycan array binding signal (z-score) [16]: 0.588
glycan array binding signal (z-score) [17]: 0.711
glycan array binding signal (z-score) [18]: -0.566
glycan array binding signal (z-score) [19]: 2.47
glycan array binding signal (z-score) (Neu5Ac(a2-6)GalNAc): -0.143
glycan array binding signal (z-score) [20]: 0.156
glycan array binding signal (z-score) [21]: -0.509
glycan array binding signal (z-score) [22]: 0.844
glycan array binding signal (z-score) [23]: -0.779
